The values that follow come from publication PMC5700166.

Substitutions are numbered along the chain they refer to.

What all share (assay): protein-binding microarray (PBM); PBM: ~300 nM protein, 6 mM HEPES pH 7.8, 80 mM KCl, 0.5 mM EDTA, 0.5 mM EGTA, 6% glycerol, 35 ng/ul poly-dIdC, 1% milk, 1 h, room temperature; Ap Aiptasia and Nv Nematostella (sea anemones) / Co Capsaspora / Aq Amphimedon (sponge) / Dm Drosophila / Hu human; RHD is the Rel homology domain; high values mean tight binding
Common to all, as to settings: dsDNA, one strand shown

Experiment [1] has as its target T1, GST-Ap-NF-kB RHD (Exaiptasia pallida (Aiptasia), UniProt A0A913YAJ5 2-422).
T1 sequence: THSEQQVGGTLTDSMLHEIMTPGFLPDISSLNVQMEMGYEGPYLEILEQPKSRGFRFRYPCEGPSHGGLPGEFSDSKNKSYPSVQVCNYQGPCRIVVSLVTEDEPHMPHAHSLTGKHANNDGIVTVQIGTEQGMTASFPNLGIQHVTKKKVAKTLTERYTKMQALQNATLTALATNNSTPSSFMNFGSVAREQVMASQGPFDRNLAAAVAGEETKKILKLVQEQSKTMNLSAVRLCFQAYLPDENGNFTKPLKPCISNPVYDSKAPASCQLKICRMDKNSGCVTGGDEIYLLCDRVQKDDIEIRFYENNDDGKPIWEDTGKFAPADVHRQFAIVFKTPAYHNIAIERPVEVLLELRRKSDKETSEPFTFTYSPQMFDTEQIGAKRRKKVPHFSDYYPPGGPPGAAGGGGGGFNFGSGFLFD

Experiment [2] addresses T2, GST-Nv-NF-kB (Cys allele) (Nematostella vectensis, UniProt E5G601 2-411).
T2 sequence: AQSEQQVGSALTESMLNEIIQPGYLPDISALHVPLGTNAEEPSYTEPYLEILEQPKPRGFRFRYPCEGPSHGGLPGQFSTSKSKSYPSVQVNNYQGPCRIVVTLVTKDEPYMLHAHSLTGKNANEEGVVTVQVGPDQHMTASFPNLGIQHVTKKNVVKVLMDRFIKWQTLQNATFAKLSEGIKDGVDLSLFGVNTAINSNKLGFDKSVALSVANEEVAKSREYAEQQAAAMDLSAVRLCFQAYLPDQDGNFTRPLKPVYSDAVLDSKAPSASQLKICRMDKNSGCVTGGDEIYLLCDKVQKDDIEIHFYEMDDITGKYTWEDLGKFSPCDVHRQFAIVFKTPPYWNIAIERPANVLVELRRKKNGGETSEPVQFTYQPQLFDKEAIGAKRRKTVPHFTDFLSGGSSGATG

The target in experiment [3] is T3, GST-Nv-NF-kB (Ser allele) (Nematostella vectensis, UniProt A7UNT2 2-411).
T3 sequence: T2 sequence with Q21R, C66S, S207N, E215Q, V217A, E225K, A268E, D399E

The target of experiment [4] is T4, GST-Co-NF-kB (Capsaspora owczarzaki, UniProt F1ARL5 200-546).
T4 sequence: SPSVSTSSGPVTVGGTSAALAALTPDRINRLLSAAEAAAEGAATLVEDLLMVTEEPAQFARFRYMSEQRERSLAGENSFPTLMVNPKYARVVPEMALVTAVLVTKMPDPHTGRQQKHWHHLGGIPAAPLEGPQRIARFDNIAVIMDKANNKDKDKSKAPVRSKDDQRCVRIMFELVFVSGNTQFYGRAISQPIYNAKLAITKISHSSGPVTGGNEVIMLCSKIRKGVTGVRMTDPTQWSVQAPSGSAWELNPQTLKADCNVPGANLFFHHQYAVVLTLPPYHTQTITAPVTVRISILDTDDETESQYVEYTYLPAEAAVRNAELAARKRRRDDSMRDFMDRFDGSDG

Experiment [5] deals with T5, GST-Dm-Relish (Drosophila melanogaster, UniProt Q94527 99-473).
T5 sequence: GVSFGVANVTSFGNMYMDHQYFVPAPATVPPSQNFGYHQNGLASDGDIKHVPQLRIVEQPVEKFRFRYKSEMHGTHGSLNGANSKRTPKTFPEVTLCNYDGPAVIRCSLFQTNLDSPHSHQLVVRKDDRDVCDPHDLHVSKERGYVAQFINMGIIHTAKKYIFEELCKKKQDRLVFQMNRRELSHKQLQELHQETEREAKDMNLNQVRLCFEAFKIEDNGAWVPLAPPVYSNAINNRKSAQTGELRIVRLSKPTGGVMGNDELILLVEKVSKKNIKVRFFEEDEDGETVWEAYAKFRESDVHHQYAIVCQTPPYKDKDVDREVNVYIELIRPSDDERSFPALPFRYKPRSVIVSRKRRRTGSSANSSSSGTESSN

For experiment [6], the target named is T6, GST-Aq-NF-kB (Amphimedon queenslandica, UniProt A9Y5G7 2-389).
T6 sequence: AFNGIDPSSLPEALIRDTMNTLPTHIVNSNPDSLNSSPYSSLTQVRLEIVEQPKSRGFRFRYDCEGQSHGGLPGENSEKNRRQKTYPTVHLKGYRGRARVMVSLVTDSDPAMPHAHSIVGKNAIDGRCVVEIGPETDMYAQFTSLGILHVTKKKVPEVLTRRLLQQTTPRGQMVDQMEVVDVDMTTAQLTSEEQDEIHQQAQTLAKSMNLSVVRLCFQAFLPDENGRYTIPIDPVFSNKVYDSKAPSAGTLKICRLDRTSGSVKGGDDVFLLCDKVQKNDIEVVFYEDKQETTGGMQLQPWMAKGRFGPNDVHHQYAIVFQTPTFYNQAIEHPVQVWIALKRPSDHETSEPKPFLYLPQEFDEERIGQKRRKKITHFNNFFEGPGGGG

Experiment [7] has as its target GST-Hu-p50 (Homo sapiens, UniProt P19838 7-356).

Chain of GST-Hu-p50 (P19838 7-356): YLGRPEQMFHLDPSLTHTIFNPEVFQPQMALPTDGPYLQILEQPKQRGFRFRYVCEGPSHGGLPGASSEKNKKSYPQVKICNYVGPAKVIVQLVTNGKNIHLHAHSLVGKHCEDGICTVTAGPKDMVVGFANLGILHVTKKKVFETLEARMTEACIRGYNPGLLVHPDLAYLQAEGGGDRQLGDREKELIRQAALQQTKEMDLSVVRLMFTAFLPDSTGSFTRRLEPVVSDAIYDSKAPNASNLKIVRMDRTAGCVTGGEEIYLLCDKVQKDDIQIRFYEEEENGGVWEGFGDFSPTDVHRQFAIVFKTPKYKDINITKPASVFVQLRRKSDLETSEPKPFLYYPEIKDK

Take “CCGATTAACATCAGGGGGAAATATGATGTTAATCGGGTCTTGATTCGCTTGACGCTGCTG”: the binding signal amounted to 7.3 z-score in experiment [1]; 8.58 z-score in experiment [2]; 10.6 z-score in experiment [3]; 11.1 z-score in experiment [4]; 4.77 z-score in experiment [5]; 6.38 z-score in experiment [6]. Further, the binding signal in experiment [7] amounted to 7.38 z-score.

Regarding “CCGATTAACATCAGGGGAAATGATGATGTTAATCGGGTCTTGATTCGCTTGACGCTGCTG”, the binding signal in experiment [1] came to 5.75 z-score; in experiment [2], 6.87 z-score; in experiment [3], 9.61 z-score; in experiment [4], 7.35 z-score; in experiment [5], 2.27 z-score; in experiment [6], 4.43 z-score. For the same sequence, the binding signal in experiment [7] was determined as 5.37 z-score.

Turning to “CCGATTAACATCAGGGAACCACCTGATGTTAATCGGGTCTTGATTCGCTTGACGCTGCTG”, the binding signal in experiment [1] was 6.9 z-score; in experiment [2] it was 5.68 z-score; in experiment [3] it was 4.58 z-score; in experiment [4], 1.22 z-score; in experiment [5] it was 9.5 z-score; in experiment [6] it was 6.96 z-score. The sequence further returned a binding signal in experiment [7] of 5.71 z-score.

In the case of “CCGATTAACATCAAATAATCCCCTGATGTTAATCGGGTCTTGATTCGCTTGACGCTGCTG”, the binding signal in experiment [1] was determined as 8.76 z-score; in experiment [2], 10 z-score; in experiment [3], 10.6 z-score; in experiment [4], 5.91 z-score; in experiment [5], 7.99 z-score; in experiment [6], 7.75 z-score. For the same sequence, in experiment [7], the binding signal worked out at 6.78 z-score.

As to “CCGATTAACATCACCCACTCCCCTGATGTTAATCGGGTCTTGATTCGCTTGACGCTGCTG”, the binding signal in experiment [1] worked out at 4.11 z-score; in experiment [2], 2.69 z-score; in experiment [3], 3.92 z-score; in experiment [4], 2.82 z-score; in experiment [5], 1.47 z-score; in experiment [6], 3.04 z-score. The sequence further gave a binding signal in experiment [7] of 3.03 z-score.

Consider “CCGATTAACATCACGAAATCCCCTGATGTTAATCGGGTCTTGATTCGCTTGACGCTGCTG”, for which the binding signal in experiment [1] was found to be 8.93 z-score; in experiment [2], 9.59 z-score; in experiment [3], 11.6 z-score; in experiment [4], 4 z-score; in experiment [5], 8.34 z-score; in experiment [6], 6.39 z-score. Also, the binding signal in experiment [7] was 7.74 z-score.

For “CCGATTAACATCAGGGAATCTACTGATGTTAATCGGGTCTTGATTCGCTTGACGCTGCTG”, the binding signal came to 2.43 z-score in experiment [1]; 3.44 z-score in experiment [2]; 3.68 z-score in experiment [3]; 1.94 z-score in experiment [4]; 4.76 z-score in experiment [5]; 4.82 z-score in experiment [6]. For the same sequence, the binding signal in experiment [7] was found to be 2.96 z-score.

Turning to “CCGATTAACATCAGGGGAAAACCTGATGTTAATCGGGTCTTGATTCGCTTGACGCTGCTG”, the binding signal in experiment [1] stood at 9.38 z-score; in experiment [2], 10.6 z-score; in experiment [3], 11.5 z-score; in experiment [4], 7.99 z-score; in experiment [5], 8.9 z-score; in experiment [6] it was 9.77 z-score. Moreover, in experiment [7], the binding signal came out at 6.91 z-score.

As to “CCGATTAACATCAGGGGGGTGCATGATGTTAATCGGGTCTTGATTCGCTTGACGCTGCTG”, the binding signal came to 4.21 z-score in experiment [1]; 2.54 z-score in experiment [2]; 3.71 z-score in experiment [3]; 3.47 z-score in experiment [4]; 4.16 z-score in experiment [5]; 3.59 z-score in experiment [6]. In experiment [7], the binding signal was 3.86 z-score.
